Assay outcomes as filed in PubChem.
Shown are actives, neighbours in structure and some others; about 18% of the full set was active somewhere.
DT40 TDP1 no CPT: qHTS for Inhibitors of human tyrosyl-DNA phosphodiesterase 1 (TDP1): qHTS in cells in absence of CPT; DT40 Tdp1-/- hTDP1 cells, no CPT, ATP luminescence, 48 h; Potency, µM (titrated, usually from 46.2 µM), inactives show top-dose activity change, negative = growth inhibition, usual class: inhibitors; 420,000 tested, 15% active; AID 686978, 2013; note: potency is the fitted concentration of half-maximal effect; nearly all actives have a fitted effect of over 55% in size
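A cellular qHTS used chicken DT40 cells lacking endogenous Tdp1 but carrying stably transfected human TDP1. Compounds were applied without camptothecin, and cell growth kinetics were judged by ATP-dependent luminescence after ≥48 hr.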
VP16 counter: counter-screen for ROR gamma inhibitors: Gal4-VP16 reporter; Drosophila S2 Gal4-VP16 UAS-luciferase, luminescence, 20 h; Potency, µM (series often up to 53.6 µM), for inactives: at the top dose activity, negative = inhibition, actives largely listed as inhibitors; 310,000 tested, 3.5% active; AID 2546;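 note: Gal4-VP16 expression switched on by copper sulfate through the metallothionein promoter; potency is the fitted concentration of half-maximal effect; nearly all actives have a fitted effect of over 50% in size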
IL1B secr inh: inhibitors of inflammasome signaling (IL-1 beta secretion); 360,000 tested, 4.7% active; activity change, % at 57.5 µM; AID 743279; THP-1 LPS/ATP IL-1B secretion, AlphaLISA, 16 h; active compounds read low; in the data active = activity change below about -50%; inconclusive = mostly about -30% to -49%
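Secreted IL-1B measured by AlphaLISA bead assay after 16 h compound exposure of THP-1 cells; compounds (final up to 57.5 uM) added 1 h before LPS (250 ng/mL) and ATP (1.25 mM) stimulation; lower signal means less secretion.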
RORg inh: inhibitors of mouse ROR gamma transcriptional activity; P51450; Drosophila S2 Gal4-RORgamma UAS-luciferase reporter, 20 h; Potency, µM (highest dose often 53.6 µM), for the others: at the highest dose activity change, negative = inhibition, most hits filed as inhibitors; 310,000 tested, 5.4% active; AID 2551; note: potency is the fitted concentration of half-maximal effect; nearly all actives have a fitted effect of over 60% in size
Target sequence (P51450 whole entry, looked up, the tested form may be a part): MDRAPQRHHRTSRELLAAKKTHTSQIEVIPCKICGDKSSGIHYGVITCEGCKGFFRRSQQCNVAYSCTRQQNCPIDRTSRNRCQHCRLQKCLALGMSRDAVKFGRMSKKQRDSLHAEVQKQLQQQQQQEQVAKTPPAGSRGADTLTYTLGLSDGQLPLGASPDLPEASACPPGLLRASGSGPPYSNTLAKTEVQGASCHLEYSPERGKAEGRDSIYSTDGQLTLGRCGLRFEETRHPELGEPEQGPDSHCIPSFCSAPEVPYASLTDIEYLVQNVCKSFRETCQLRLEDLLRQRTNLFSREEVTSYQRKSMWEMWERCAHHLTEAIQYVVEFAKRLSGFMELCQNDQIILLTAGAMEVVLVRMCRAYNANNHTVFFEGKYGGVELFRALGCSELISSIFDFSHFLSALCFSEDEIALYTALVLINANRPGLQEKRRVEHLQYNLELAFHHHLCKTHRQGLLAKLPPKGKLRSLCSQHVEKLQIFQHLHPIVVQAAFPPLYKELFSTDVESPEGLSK
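Luminescence from a UAS-regulated Photinus luciferase reporter in stably transfected Drosophila Schneider cells is measured; decreased signal marks ROR gamma inhibition. Fusion expression is induced by 700 uM copper sulfate for 20 hr.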
LDHA inh: LDHA (human) enzyme inhibition. P00338. purified LDHA, NADH/diaphorase-resazurin fluorescence; active compounds read low. 480,000 tested, 0.15% active. activity change, % (values are at about 110 or 230 µM). AID 1347041; in the data active = activity change below about -30%; inconclusive = mostly about -25% to -30%;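 note: plate controls were DMSO wells for no effect and wells without enzyme for full effect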
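LDH5 2 nM; NADH 0.06 mM, pyruvate 0.2 mM; 200 mM Tris pH 7.4, EDTA, Tween-20; 5 min RT. Detection: diaphorase 0.133 mg/mL + resazurin 37 µM, fluorescence ex540/em590 at 0 and 20 min; normalized to enzyme-free and DMSO wells.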
TDP1 cell CPT: growth inhibition of DT40 Tdp1-/-;hTDP1 cells with camptothecin (screen for TDP1 inhibitors); chicken DT40 Tdp1-/-;hTDP1 cells + 20 nM CPT, ATP luminescence, 48 h; Potency, µM (top dose mostly 46.2 µM), for inactives: at the top dose activity change, negative = growth inhibition, most hits filed as inhibitors; 420,000 tested, 12% active; note: potency is the fitted concentration of half-maximal effect; nearly all actives have a fitted effect of over 55% in size
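Cell growth measured by CellTiter-Glo luminescence after a minimum 48 h, 37 C compound exposure with 20 nM CPT in Tdp1-knockout DT40 cells stably expressing hTDP1, seeded 400/well; qHTS titration format.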
Starred values were filed as active, the others as inactive; ? = inconclusive; · = no result shown; [ ] = remark or other dose. Unless noted, calls come from the whole dose curve; as a rule, active = well fitted curve in the direction sought with a large enough effect; inconclusive = small, poorly fitted or top-dose-only effect, or another doubt; inactive = no such curve, though single readings can be large; an effect the other way counts as inactive or inconclusive. Unless noted, % is set by controls: 0 for no effect and ±100 for the full control effect.

SMILES | DT40 TDP1 no CPT | VP16 counter | IL1B secr inh | RORg inh | LDHA inh | TDP1 cell CPT
COc1ccccc1N1CCN(C(=O)COc2cc(C)cc3oc(=O)cc(C)c23)CC1 | 21µM* | -6% | -8 | 27% | -1 | 16µM*
CC(C)(C)NC(=O)CCN(/N=C/c1ccc([N+](=O)[O-])o1)C1=NS(=O)(=O)c2ccccc21 | 15µM* | -21% | 8 | -17% | -6 | 18µM*
O=C(CCC1CCCCC1)NCC1CC2c3ccccc3C1c1ccccc12 (stereo unspecified) | · | · | · | · | 2 | ·
O=C(/C=C/c1ccco1)Oc1cccc2cccnc12 | ? | 4.5µM* | -94* | 1.4µM* | 16 | ?
CCn1c(=NC(=O)CCS(=O)(=O)c2ccccc2)sc2cccc(OC)c21 | 7.3µM* | 16µM* | 0 | -11% | -3 | 9.2µM*
CC1CCc2nc(NC(=O)C3COc4ccccc4O3)sc2C1 (stereo unspecified) | 21µM* | 10µM* | -18 | ? | 2 | 16µM*
Fc1ccc(-c2nc3ccccc3o2)cc1 | · | · | · | · | 9 | ·
CCCCCC1=CCC/C1=N\NC(=O)c1cccnc1 | · | · | · | · | -5 | ·
CN1CCN(CCNC(=O)c2cc3c(=O)n(C)c4ccccc4c3n2C)CC1 | -16% | -19% | ? | -16% | 2 | -26%
Cc1nc2ccccc2nc1SCC(=O)N1CCC(C)CC1 | ? | ? | 2 | ? | -2 | ?
COc1ccc(CNC(=O)Cc2c(C)c3cc(Cl)c(O)cc3oc2=O)cc1 | · | · | · | · | 7 | ·
COc1ccc2[nH]c(C(=O)N/N=C/c3ccc(OC)c(O)c3)cc2c1 | 1.3µM* | 0% | -27 | 35% | -5 | 1.2µM*
CN(C(=O)COC(=O)/C=C/c1cccc2cccnc12)c1ccccc1 | · | · | · | · | 4 | ·
C[C@]12c3[nH]c4ccc(Cl)cc4c3CCN1C(=O)[C@@H](CC(=O)NCc1cccc(C(F)(F)F)c1)C[C@@H]2C(=O)N1CCOCC1 | ? | · | -56* | · | 2 | ?
CCN(CC)S(=O)(=O)c1ccc(N)c(N)c1 | · | · | · | · | -4 | ·
CC1CCC(NC(=O)Cn2c3c(c(-c4ccccc4Cl)cc2=O)CCC3)CC1 (stereo unspecified) | 13µM* | -2% | -16 | -18% | 6 | 16µM*
CCOc1ccc(Br)cc1CC(=O)O | -16% | · | -6 | · | -10 | 5%
CCc1nn2c(=O)cc(COC(=O)c3ccc(NC(=O)c4cccs4)cc3)nc2s1 | 6.5µM* | · | · | · | -4 | 6.5µM*
CCOC(=O)NC(=S)Nc1ccc(C(C)(C)C)cc1 | ? | 10µM* | 17 | 2µM* | -8 | ?
COc1ccccc1NS(=O)(=O)c1cccc(NC(=O)c2[nH]c(C)c(C(C)=O)c2C)c1 | 16µM* | -2% | -2 | 15% | 5 | ?
O=C(Nc1ccc(Cl)c(Cl)c1)Nc1ccccc1C(=O)O | -15% | ? | -1 | ? | -9 | -10%
Cc1oc(-c2cccs2)nc1C(=O)N1CCC(NC(=O)C2CC2)CC1 | · | · | · | · | -14 | ·
CCc1ccc(N2C(=O)CS(=O)(=O)C23C(=O)N(Cc2ccccc2C)c2ccccc23)cc1 (stereo unspecified) | · | · | · | · | -2 | ·
CCOc1ccc(-c2cc(N)n(S(=O)(=O)c3ccc(OC)cc3)n2)cc1 | ? | 3% | -8 | 2% | -3 | ?
O=C(NCc1ccc(F)cc1)c1cc(C2CCCN(C(=O)CCCc3ccccc3)C2)on1 (stereo unspecified) | ? | · | ? | · | -5 | 23µM*
SMILES | DT40 TDP1 no CPT | VP16 counter | IL1B secr inh | RORg inh | LDHA inh | TDP1 cell CPT
Cc1nc(N2CCNCC2)c2c3c(sc2n1)CCCC3 | ? | -5% | -7 | -28% | 4 | ?
O=C(CSc1nc2c([nH]c3ccccc32)c(=O)n1-c1ccccc1F)Nc1cccc(C(F)(F)F)c1 | 16µM* | · | · | · | -2 | 21µM*
COc1cccc(C(=O)NC(=S)Nc2ccc([N+](=O)[O-])cc2C)c1 | ? | ? | 0 | 7.1µM* | -7 | ?
O=C(N/N=C/c1ccccn1)c1cc(-c2cccc3ccccc23)n[nH]1 | -27% | 13% | 0 | -37% | -1 | ?
Cc1nnc(NC(=O)c2ccc(S(=O)(=O)N3CCCCCC3)cc2)o1 | ? | 1.3µM* | -4 | 0.71µM* | 2 | -23%
Cc1cc(CNC(=O)C2CCCN2C(=O)OC(C)(C)C)ccc1F (stereo unspecified) | · | · | · | · | -3 | ·
COc1cccc(NC(=O)c2ncoc2-c2ccc(OC)c(OC)c2)c1 | · | · | · | · | -6 | ·
COc1cccc(/C=N/n2c(-c3ccco3)nc3ccccc3c2=O)c1 | 18µM* | ? | 2 | ? | 7 | ?
CCOc1ccc(C(=O)Nc2cccc(-c3nc4ccccc4o3)c2)cc1[N+](=O)[O-] | · | · | · | · | -4 | ·
COc1ccc2c(c1)C(C)=CC(C)(C)N2S(=O)(=O)c1ccc(C)cc1 | 5.2µM* | 1% | 69 | -39% | 2 | 5.8µM*
CC(NC(=O)CSc1ccc2ccccc2c1)c1ccc2c(c1)OCCO2 (stereo unspecified) | · | · | · | · | -24 | ·
O=C(O)C12CC3CC(C(=O)O)(C1)CC(C(=O)O)(C3)C2 | · | · | · | · | 1 | ·
CC(C)Oc1ccc(CN2CCC2(C)C(=O)Nc2cccc(Oc3ccccc3)c2)cc1 (stereo unspecified) | ? | · | 18 | · | 3 | ?
Cc1cc(C)n(Cc2ccc(C(=O)Nc3ccc(Br)cc3C)o2)n1 | ? | 14% | -60* | 17% | 2 | -22%
CC/C(C)=N/NC(=O)c1ccc(C(C)(C)C)cc1 | · | · | · | · | 7 | ·
O=C(Oc1ccc2cc(Br)ccc2c1)C(c1ccccc1)c1ccccc1 | · | · | · | · | 1 | ·
COc1ccc(C(C(=O)NC2CCCC2)N(C(=O)Cc2cccs2)C2CC2)cc1OC (stereo unspecified) | -2% | 0% | -7 | -12% | -8 | 10%
COC(=O)c1cnc(Oc2ccc(NC(=O)NC(=O)c3c(OC)cccc3OC)cc2)cc1C(F)(F)F | 1.3µM* | -9% | 47 | 33% | -5 | 1.2µM*
COc1ccc(C(C(=O)NC2CCCCC2)N(C(=O)Cc2c[nH]c3ccccc23)c2ccccc2C)cc1OC (stereo unspecified) | 21µM* | -19% | -61* | -3%[10 µM] | 1 | ?
